Source: PubChem (National Center for Advancing Translational Sciences (NCATS))
DT40 TDP1 no CPT: qHTS for Inhibitors of human tyrosyl-DNA phosphodiesterase 1 (TDP1): qHTS in cells in absence of CPT. DT40 Tdp1-/- hTDP1 cells, no CPT, ATP luminescence, 48 h. Potency, µM (highest dose often 46.2 µM), for inactives: top-dose activity change, negative = growth inhibition, hits mostly inhibitors. actives 15% (n = 420,000). AID 686978, 2013; note: potency is the fitted concentration of half-maximal effect; nearly all actives have a fitted effect of over 55% in size
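Readout: luminescence from CellTiter-Glo after 30 min in the dark at RT. Cells: DT40 Tdp1-/- with stable hTDP1, 400/well. Exposure: compounds alone, ≥48 hr, 37 °C.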
HT1080NT lethal: kills 2HG-producing HT-1080-NT fibrosarcoma cells; HT-1080-NT fibrosarcoma viability, CellTiter-Glo ATP luminescence, 48 h; Potency, µM (doses to about 46.1 µM), without a hit: at the top dose activity, negative = less viability, hits mostly cytotoxic; actives 1.6% (n = 360,000);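 note: NT is the 2HG producing partner of a matched IDH1 knockdown line; potency is the fitted concentration of half-maximal effect; 0% = DMSO-treated cells and -100% = media-only wells without cells; nearly all actives have a fitted effect of over 55% in size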
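Toxicity toward the 2HG-producing NT line was scored as %Activity, normalised to DMSO and no-cell wells, from CellTiter-Glo luminescence after 48 hours' treatment.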
HT1080 IDH1KD tx: kills HT-1080 cells with IDH1 knockdown; HT-1080 IDH1 knockdown viability, ATP luminescence, 48 h; Potency, µM (titrated, usually from 46.1 µM), for inactives: top-dose activity, negative = toxicity, hits mostly cytotoxic; actives 2% (n = 360,000); AID 686971;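 note: potency is the fitted concentration of half-maximal effect; 0% = DMSO wells and -100% = cell-free medium wells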
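Luminescent ATP read-out (CellTiter-Glo, 10 min at room temperature) after 48 h compound exposure at 37 °C gave viability of IDH1-knockdown HT-1080 cells. Activity was normalised to DMSO and cell-free wells, then fitted as concentration-response curves.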
DT40 TDP1 CPT: DT40-hTDP1 cell growth loss with CPT. chicken DT40 Tdp1-/-;hTDP1 cells + 20 nM CPT, ATP luminescence, 48 h. Potency, µM (highest dose often 46.2 µM), for inactives: at the highest dose activity change, negative = growth inhibition, most hits filed as inhibitors. actives 12% (n = 420,000); note: potency is the fitted concentration of half-maximal effect; nearly all actives have a fitted effect of over 55% in size
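Cell growth measured by CellTiter-Glo luminescence after a minimum 48 h, 37 C compound exposure with 20 nM CPT in Tdp1-knockout DT40 cells stably expressing hTDP1, seeded 400/well; qHTS titration format.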
IL-1B inflam inh: inhibitors of inflammasome signaling (IL-1 beta secretion). THP-1 LPS/ATP IL-1B secretion, AlphaLISA, 16 h; hits give low values. activity change, % at 57.5 µM. actives 4.7% (n = 360,000). AID 743279; in the data active = activity change below about -50%; inconclusive = mostly about -30% to -49%
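THP-1 cells pretreated 1 hr with compounds (up to 57.5 uM final), then stimulated with LPS (250 ng/mL final) plus ATP (1.25 mM final); secreted IL-1B measured by AlphaLISA after 16 hr, decreased signal indicating inhibition.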
* = called active by the depositor; i = inactive; ? = inconclusive; / = no result shown; [ ] = another dose, or the depositor's remark. Sampled rows, rich in hits. Any-hit rate of the full collection: about 19%. Unless noted, calls come from the whole dose curve; as a rule, active = well fitted curve in the direction sought with a large enough effect; inconclusive = small, poorly fitted or top-dose-only effect, or another doubt; inactive = no such curve, though single readings can be large; an effect the other way counts as inactive or inconclusive. Unless noted, % is set by controls: 0 for no effect and ±100 for the full control effect.

SMILES	DT40 TDP1 no CPT	HT1080NT lethal	HT1080 IDH1KD tx	DT40 TDP1 CPT	IL-1B inflam inh
O=C(CSCc1ccc(Br)cc1)NCc1ccccn1	-7%	12%	12%	-3%	-15
COc1ccc2cc(/C=N/NC(=O)c3ccc(CN(c4cccc(Cl)c4Cl)S(C)(=O)=O)cc3)c(Cl)nc2c1	15µM*	?	?	18µM*	14
O=C(/C=C/c1ccc(Cl)c([N+](=O)[O-])c1)Nc1ccc(NC(=O)c2ccco2)cc1	0%	11%	11%	1%	-4
O=C(CSc1ccc2ccccc2c1Br)Nc1cccc(S(=O)(=O)NC2=NCCCCC2)c1	?	18µM*	16µM*	-28%	-22
COCc1cc(/C=N\NC(=O)COc2ccccc2)ccc1OC	-23%	8%	14%	-2%	8
Oc1cccc(C2c3[nH]c4ccccc4c3CCN2Cc2ccc3c(c2)CCO3)c1 (stereo unspecified)	21µM*	21µM*	23µM*	?	-93*
CN(CC1CCOCC1)C(=O)CC1C(=O)NCCN1Cc1ccc(-c2ccccc2)cc1 (stereo unspecified)	?	-4%	5%	-26%	0
O=C(O)c1ccc(COc2ccccc2Cl)cc1	1%	14%	-4%	-4%	-6
Cc1ccc(-c2cc3onc(-c4ccccc4)c3c(=O)n2C)cc1	?	16%	12%	?	27
CC(=O)Nc1ccc(CN(C)c2c(C)nc3ccc(C(=O)NC4CCN(Cc5ccccc5)CC4)cn23)cc1	?	?	?	?	-11
COc1ccc(-c2nn(-c3ccccc3)cc2C=O)cc1[N+](=O)[O-]	-10%	17%	-2%	-14%	-84*
COc1ccc(-c2noc(CN(C(=O)C(C)Oc3ccc(C)cc3)C(C)C)n2)cc1 (stereo unspecified)	15µM*	/	/	16µM*	/
Cc1c(C(=O)NCC2(N3CCOCC3)CCCC2)cnn1-c1nccc(-c2ccccc2F)n1	-9%	/	/	4%[9.04 µM]	/
CC(NC(=S)NC(=O)c1cccs1)c1ccccc1 (stereo unspecified)	18µM*	-3%	-21%	-6%	?
CCOC(=O)c1ccc(NC(=O)CN(Cc2ccc(C)cc2)S(=O)(=O)c2ccc(C)cc2)cc1	13µM*	/	/	13µM*	/
Cc1cccc(N2C(N)=C(C#N)C(C#N)(C#N)C2c2ccccc2)c1 (stereo unspecified)	10µM*	-20%	-16%	21µM*	-9
COc1ccc2[nH]c3c(c2c1)CCNC3C1CC=C(C)CC1 (stereo unspecified)	6.5µM*	?	?	9.2µM*	-26
COC1(OC)N=C(N)C2(C#N)C(c3ccc4c(c3)OCO4)C12C#N (stereo unspecified)	?	-4%	0%	8.2µM*	-14
Cc1cccc(-c2ncc(CN3CCN(C4CCCC4)C(CCO)C3)cn2)c1 (stereo unspecified)	2%	-22%	-19%	8%	4
Cc1ccc(CSCC(=O)NCc2ccc(F)cc2)cc1	1%	3%	5%	1%	17
COc1cccc(Cn2c(=O)cnc3cnc(OCc4ccccc4)nc32)c1	-24%	/	/	-6%	/
Cn1c(=O)nc2n(Cc3ccccc3)c3cccc(Cl)c3cc-2c1=O	29µM*	15%	20%	?	11
COc1cc(SC)ccc1C(=O)Nc1ccc(S(=O)(=O)Nc2nccc(C)n2)cc1	?	/	/	23µM*	/
CC(NC(=O)CN(C)CC(=O)Nc1ccc(F)c(F)c1F)c1ccccc1 (stereo unspecified)	20%	6%	-1%	?	21
CCCc1nc2ccccc2c(=O)n1NC(=O)c1c(O)c2ccccc2n(C)c1=O	?	0%	0%	?	3
SMILES	DT40 TDP1 no CPT	HT1080NT lethal	HT1080 IDH1KD tx	DT40 TDP1 CPT	IL-1B inflam inh
O=S(=O)(c1cccs1)N1CCN(c2ccnc3cc(Cl)ccc23)CC1	23µM*	?	?	13µM*	/
CN(C)NC(=O)C12CCC(C)(C(=O)O1)C2(C)C (stereo unspecified)	3%	-2%	-1%	7%	8
CCOc1ccc2nc(NC(=O)c3cc(=O)c4ccc(C)cc4o3)sc2c1	-14%	/	/	-8%	/
COc1ccc(OC)c(NC(=O)c2cccc(N3C(=O)C4C5CCC(C5)C4C3=O)c2)c1 (stereo unspecified)	16µM*	-18%	-10%	23µM*	0
CCc1ccccc1NS(=O)(=O)c1ccc2[nH]cc(C(=O)NC3CCCC3)c(=O)c2c1	?	?	18µM*	?	-30
Cc1cc(C#N)c2ccccc2n1	-9%	9%	8%	1%	16
COc1ccc(CC(=O)NCc2cccc(CNC(=O)Cc3ccc(OC)c(OC)c3)c2)cc1OC	-2%	-2%	4%	-7%	7
O=C(COc1ccc(F)cc1)Nc1cc(S(=O)(=O)N2CCCCC2)ccc1N1CCCCC1	18µM*	-3%	-5%	13µM*	-6
COc1ccc(Cl)cc1NC(=O)C1CCN(S(C)(=O)=O)CC1	9%	-2%	3%	1%	-2
C/C(=N\NC(=O)COc1ccc(C#N)cc1)c1ccccc1OC(F)F	?	-23%	-12%	-21%	-1
Cc1cn([C@H]2C[C@H](O)[C@@H](CNC(=O)[C@H](N)C3CC3)O2)c(=O)[nH]c1=O	11%	-1%	4%	-12%	-5
Cc1cccc(C)c1NC(=O)C1(C)CSCC(=O)N1CCCN1CCOCC1 (stereo unspecified)	5%	14%	21%	1%	-1
Cc1cc(C)cc(OCCOCCn2c(-c3ccc(Cl)cc3)nc3ccccc3c2=O)c1	-29%	/	/	?	/
COc1ccccc1-c1cccc([C@@H]2C[C@H]3[C@H](CON3C)CN2Cc2ccccc2)c1	21µM*	-16%	-17%	?	-2
Cc1ccc(C)c(NC(=O)c2nc(-c3ccccc3)n(-c3ccccc3)n2)c1	?	13%	4%	?	?
Cc1cc(NC(=O)CN(C)CC(=O)Nc2ccc(Cl)c(C(F)(F)F)c2)no1	16µM*	-28%	-8%	15µM*	-12
Cc1ccc(-c2noc(CN(C(=O)c3ccc4c(c3)OCO4)C(C)C)n2)cc1	?	1%	-3%	?	?
CCO[C@H]1OC(C(=O)NCc2nc3ccccc3[nH]2)=C[C@@H](C2CCCCC2)[C@@H]1CCCO	15µM*	-14%	-9%	13µM*	?
CC(c1ccon1)N(C)Cc1cn(C)nc1-c1cccc(Cl)c1 (stereo unspecified)	16µM*	16%	-5%	?	26
